Assay results: PubChem BioAssay AID485395 (ICCB-Longwood Screening Facility, Harvard Medical School, 2010)
Among all 120,000 compounds or so, about 55 (0.05%) were called active. The entries come from a sample that favours actives as a whole. Values without a mark were called inactive. Cut-off read from the data, not from the text of the source: active = inhibition above about 25% (passing the limit was not always enough); inactive = the rest.

system: replicative DNA helicase (DnaC/DnaB), Staphylococcus aureus; test: S. aureus DnaC helicase unwinding inhibition – biochemical, fluorescence unwinding readout, primary screen (AID 485395);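 note: 0% = mean of negative control wells and 100% = mean of positive control wells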; details: purified S. aureus helicase, fluorescence unwinding assay; hits give high values; concentration not given here

SMILES | inhibition
Cc1nc(-c2cccs2)sc1C(=O)Nc1ccccc1 | -5%
CCSc1nnc(SCC(=O)c2ccc(OC)cc2OC)s1 | -4%
COc1ccc2c(=O)c(-c3ccc(F)cc3)coc2c1 | 0%
NNC(=O)CCCc1nc2ccccc2s1 | 4%
CCCSc1nnc(Nc2ccccc2OC)s1 | -21%
O=C1CCCc2c1cnn2-c1ccccc1 | -10%
Cc1ccc(C)c(OC(=O)NC(C)(C(F)(F)F)C(F)(F)F)c1C | 1%
CN(C)CCCNc1c(N)c(=O)oc2ccccc12 | 27%
NC(=O)CCc1nc(-c2ccccc2)no1 | -4%
COc1ccc(NC(=O)CCCn2nnc3ccccc3c2=O)cc1 | -14%
COCc1cc(C)nc(SCC(=O)NC2C3CC4CC(C3)CC2C4)c1C#N (stereo unspecified) | 1%
Cc1cc(NC(=O)COC(=O)C2=COCCO2)n(-c2ccccc2)n1 | 4%
CCOCc1c[nH]c(=O)[nH]c1=O | 4%
CC(Sc1nncn1C)C(=O)NCCC1=CCCCC1 (stereo unspecified) | 9%
COCCN(Cc1nc2ccccc2c(=O)[nH]1)C(=O)C1=NN(c2cccc(C)c2)C(=O)CC1 | 4%
NC(=O)C12CC3CC(CC(Cl)(C3)C1)C2 | -9%
NCC1CCN(Cc2ccccc2Cl)CC1 | -10%
CC1=C(C(=O)NCCC(C)C)C2(CCC(C)CC2)OC1=O (stereo unspecified) | 1%
Cc1occc1-c1nnc(SCc2ccc(C(C)(C)C)cc2)n1N | -3%
Cc1ccc(O)c(NC(=O)c2cccs2)c1 | 8%
CC1CC(C)CN(C(=O)c2ccc3c(c2)N(C)C(=O)/C(=C/c2cccc(Cl)c2)S3)C1 (stereo unspecified) | -10%
O=S1(=O)CC=C(S(=O)(=O)c2ccccc2)C1 | 2%
Nc1c(NCC(c2ccco2)N2CCCCC2)c(=O)[nH]c(=O)n1Cc1ccccc1 (stereo unspecified) | 9%
CCOc1ccc(-n2c(CSc3nc(C)cc(C)n3)nnc2SC)cc1 | 27%

SMILES | inhibition
CC(C)CCNS(=O)(=O)c1ccc2[nH]c3c(c2c1)CCCC3 | -2%
Nc1nc(N)nc(SCC(=O)N2N=C(c3ccc4ccccc4c3)CC2c2ccccc2)n1 (stereo unspecified) | -3%
COc1ccccc1C/C(N)=N/OC(=O)c1ccccc1 | 6%
Cn1cc(SC(=N)N)c2ccccc21 | -12%
Cc1cnc(C(=O)Nc2ccc(S(=O)(=O)NC(C)C)cc2)cn1 | -1%
COc1ccc(C(=O)n2c(SC)nc3ccccc32)cc1OC | -17%
Nc1c(C(=O)Nc2ccccc2C(F)(F)F)sc2[nH]c(=O)c(C(=O)O)cc12 | 15%
Cc1cc(CNCc2nnc3ccccn23)c(C)n1-c1ccnn1C(C)C | 7%
Cc1ccccc1NC(=O)CSc1nc2ccc(N)cc2s1 | -1%
COc1ccc(NC(=O)c2ccoc2COc2ccc(C)cc2)cc1 | 0%
COc1ccc(/C=C2\Oc3ccccc3N(CC(=O)N3CCOCC3)C2=O)cc1 | 5%
CCC(=O)Nc1ccc(-c2cn3cccnc3n2)cc1 | 5%
CCOC(=O)COc1ccc2cc(-c3nc4ccccc4s3)c(=O)oc2c1 | -176%
N#CCCn1cc(/C=c2\sc3nc4ccccc4n3c2=O)c(-c2ccc(F)cc2)n1 | 4%
CCn1c(CNC(=O)c2ccncc2)cc2ccccc21 | 7%
COc1ccc(N2CCN(c3nc(N)c4c(N)nc5c(c4c3C#N)CC(=O)N5C)CC2)cc1 | 9%
COc1ccc(-n2nc(C(=O)NCC(=O)N3CCOCC3)c3ccccc3c2=O)cc1 | -25%
COc1cccc(C2NC(=O)NC(C)=C2C(=O)c2ccccc2)c1 (stereo unspecified) | -13%
CC(C)c1ccccc1N=Cc1ccc2c(c1)OCO2 | -15%
CC(C)N(C(=O)CSc1nnc2sc3ccccc3n12)C(C)C | 7%
NC(=O)C1CCN(C(=O)CSCc2ccc(Br)cc2)CC1 | 5%
O=C(COC(=O)c1ccc(N2CCCC2=O)cc1)c1ccc(OC(F)F)cc1 | -5%
COc1ccc(S(=O)(=O)NCCn2ccc3ccccc32)cc1 | -14%
O=C(OC1CSC1)c1cccs1 | -1%

SMILES | inhibition
CC1(C)CCCC2=C1CC1C(=O)N(CCC[N+](C)(C)C)C(=O)C1C2 (stereo unspecified) | 6%
COc1cc(C)c2c(=O)c(-c3csc(C)n3)coc2c1 | -19%
Cc1ccc(-c2cc(C(=O)N3CCCCC3C)[nH]n2)cc1C (stereo unspecified) | -28%
Cc1[nH]c2ccccc2c1SCCNC(=O)C(C)C | -17%
COc1ccc(-c2cc3c(n2Cc2ccc(F)cc2)CC(C)(C)CC3=O)cc1 | -11%
Cc1nc2cc(N=Cc3ccc(Cl)cc3)ccc2n1Cc1ccccc1 | 10%
CN1CCN(C(=O)c2ccc(-c3ccc(Br)cc3)o2)CC1 | -25%
CCOc1cccc(C(=O)NN2CCOCC2)c1 | -7%
C1=C(c2ccccc2)Nc2ncnn2C1c1ccco1 (stereo unspecified) | -1%
COc1ccc(C(=O)CSC2=C(C#N)C(C)(C)C(C#N)=C(N)N2)cc1 | -9%
CC(C)C(NC(=O)c1ccco1)C(=O)N1CCC(Cc2ccccc2)CC1 (stereo unspecified) | -7%
C=C(C)CNC(=S)NN | -24%
Cc1cc(C)c2nc(-c3ccco3)cc(C(=O)O)c2c1 | 5%
CCCn1c(NC(=O)CCCc2nc3ccccc3c(=O)[nH]2)nc2ccccc21 | 6%
COc1ccc(Br)cc1CN(C)C(C)C(=O)N1CC(C)OC(C)C1 (stereo unspecified) | -12%
COc1ccc(/C=C/C(=O)CC(=O)c2ccccc2O)cc1 | -17%
Nc1nnnn1/N=C/c1cccc(Br)c1 | 4%
Cc1cccc(NC(=O)CNC(=O)c2ccc3c(=O)[nH]c(CN4CCOCC4)nc3c2)c1C | 5%
CCSc1nsc(SCC)c1C(=O)O | -3%
NC(=O)Cn1c(=O)n(Cc2ccco2)c(=O)c2ccccc21 | 16%
COc1ccc(C)cc1NC(=O)CSC1CCCC1 | -1%
CC(C)Cn1c(SCC(=O)Nc2ccccc2)nc2ccccc21 | 14%
Cc1cc(C)c2nc3nc(C)cc(C)c3c(N)c2c1 | 77% (active)
